This is part of a sample that, as a whole, favours compounds with a hit. Of some 83,000 tested, about 20% had one in any assay.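 How to read the values: 0–100, growth inhibition (40 = 60% inhibited); 0, no net growth; -100 to 0, cell death (-40 = 40% of starting cells died; -100 = all dead).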 The source made the active and inactive calls.
These molecules were tested on SK-MEL-2 melanoma (assay: NCI-60 one-dose screen, 48 h (100 = growth as untreated, 0 = no growth, -100 = all killed)). Conditions: 10 µM unless noted.
Experimental: Growth inhibition of the SK-MEL-2 human tumor cell line is measured as a screen for anti-cancer activity. Cells are grown in 96 well plates and exposed to the test compound for 48 hours. Compounds are tested at a single concentration, which is 10^-5 M for most compounds. The reported endpoint is percent growth (GI% or GIPRCNT), where numbers from 0 - 100% represent growth inhibition, and numbers from -100% - 0 represent cell death. For example, a value of 40 represents 60% growth inhibition. A value of 0 means no net growth occurred over the course of the experiment. A value of -40 indicates 40% of cells at the beginning of the experiment died by the end of the experiment. A value of -100 means all cells are dead at the end of the experiment.
NCI-60 Human Tumor Cell Lines Screen was performed using the standard one-dose NCI protocol, which is described in more detail at https://dtp.cancer.gov/discovery_development/nci-60/default.htm.
Compounds with GIPRCNT values below 10 were considered active. Activity score was based on GIPRCNT using the following formula: […]
Score is 0 for GIPRCNT values of 100 or above, 50 for GIPRCNT values of 0, and 100 for GIPRCNT values of -100.
In the case of COc1ccc(CNC(=O)C(O)C(Cc2ccccc2)NC(=O)c2[nH]c3ccccc3c(=O)c2C)cc1OC (stereo not given), the growth is reported as 99.5% (inactive). COC(=O)[C@]12CC[C@@H](C)[C@H](C)[C@@H]1C1=CC[C@@H]3[C@@]4(C)C(C=O)=C[C@@](C)(COS(C)(=O)=O)[C@@H]4C(=O)C[C@@]3(C)[C@]1(C)CC2 was tested, and the growth was 66.9% (inactive). In the case of CCCCOc1nc2ccccc2cc1C1CNC(=O)c2ccccc2N1 (stereo not given), the growth is reported as 15.7% (inactive). In the case of NC(N)=Nc1nc2ccccc2n2c1nc1ccccc12, the growth is reported as 70.3% (inactive). For COc1cccc(-c2nn(-c3ccccc3)cc2-c2ccnc(NCCCNC(=O)c3ccccc3)c2)c1, the growth was 63.6% (inactive). In the case of CC(C)(C)n1cc(-c2ccnc(NCCCNS(=O)(=O)c3ccccc3)c2)c(-c2ccccc2)n1, the growth is reported as 98.7% (inactive). In the case of Cc1nn(-c2ccccc2)c(Cl)c1/C=C(/NC(=O)c1ccccc1)c1nc2ccccc2[nH]1, the growth is reported as 111% (inactive). In the case of CCSC1=NC2C(N(CC)C(=O)N2CC)N1/N=C/C=C/c1ccccc1[N+](=O)[O-] (stereo not given), the growth is reported as 50.3% (inactive). In the case of COc1ccccc1CNCCCN1C(=O)c2ccc3c4c(ccc(c24)C1=O)C(=O)N(CCCNCCCCN)C3=O, the growth is reported as -67.9% (active). COc1ccc(-c2cc(-c3cc(OC)ccc3OC)nc(SCC(=O)c3ccccc3)c2C#N)cc1 was tested, and the growth was 89.6% (inactive). With Cc1ccc(S(=O)(=O)Oc2cc(OS(=O)(=O)c3ccc(C)cc3)cc(OS(=O)(=O)c3ccc(C)cc3)c2)cc1 the growth was 91.5% (inactive). In the case of COc1ccc(OC)c(-c2c(C#N)c(-c3ccc(Cl)cc3)nc3c2c(-c2ccccc2)nn3-c2ccccc2)c1, the growth is reported as 102% (inactive). In the case of O=C1/C(=C\c2cccnc2)SC(=S)N1CCc1ccc(O)cc1, the growth is reported as 66.5% (inactive). In the case of Cc1cc(NCCCCNc2ccnc3cc(Cl)ccc23)nc(Nc2ccc(C(=O)N3CCCCC3)cc2)n1, the growth is reported as -63.1% (active). For N=C1C(c2nc(-c3ccc(Br)cc3)cs2)=C(O)CN1CC1CCCO1 (stereo not given), the growth was 89.8% (inactive). For OC(c1cccc(-n2ccc(C(F)(F)F)n2)c1)c1cnccc1NC1CCCCCC1 (stereo not given), the growth was 27.1% (inactive). In the case of N#Cc1c2c(nn(-c3ccccc3)c1=O)C(O)=C([N+](=O)[O-])C(c1ccccc1)C2 (stereo not given), the growth is reported as 89% (inactive). With COc1ccc(-c2c(N)n[nH]c2-c2ccc(Cl)cc2O)cc1OC the growth was 78.7% (inactive). With COC(=O)[C@]12CC[C@@H](C)[C@H](C)[C@@H]1C1=CC[C@@H]3[C@@]4(C)C(C=O)=C[C@@](C)(COC(=O)/C=C/c5ccccc5)[C@@H]4[C@H](O)C[C@@]3(C)[C@]1(C)CC2 the growth was -23.5% (active). With O=C(COc1ccc(/C=C2\Oc3ccccc3C2=O)cc1)c1ccc(Cl)cc1 the growth was 82.7% (inactive). For Cc1nn(-c2ccccc2)c2nc3c(c(-c4ccc(Cl)cc4)c12)CNC1(CCSCC1)N3, the growth was 134% (inactive). With Cc1nc2ccccc2n1CC1NC(=O)NC1=O (stereo not given) the growth was 104% (inactive). With CC/C=C\C[C@H](O)C/C=C1/C(=O)C=C[C@@H]1C/C=C\CCCC(=O)OC the growth was -2.28% (active). For Cc1c2c(c(C)c3c1oc1cc(O)ccc13)C(=O)N(CCN1CCCCC1)C2=O, the growth was 105% (inactive). For COc1ccc(/C=N/C2=C(C#N)C(c3ccc(OC)cc3)c3ccc4ccccc4c3O2)cc1 (stereo not given), the growth was 84.4% (inactive). For Cc1ccc2nc(NC(=O)CSc3nc(-c4ccccc4)c(C#N)c(=O)n3Cc3ccccc3)sc2c1, the growth was 85.7% (inactive). COc1cc(C2CC(c3cc(OC)c(OCCCOc4ccc(-n5c(/C=C/c6ccccc6)nc6ccccc6c5=O)cc4)c(OC)c3)=NO2)cc(OC)c1OC (stereo not given) was tested, and the growth was 92.3% (inactive). Cc1ccc(-c2c(-c3ccccc3)c(=O)oc3ccc(C)cc23)cc1 was tested, and the growth was 134% (inactive). In the case of NC(=N\N=C/c1ccccc1[N+](=O)[O-])/C(N)=N\N=C/c1ccccc1[N+](=O)[O-], the growth is reported as 98.4% (inactive). With CCCCCCCCCCCCCCCCCC1=NCCN1CCOC1=C(Cl)C(=O)c2ccccc2C1=O the growth was 85.3% (inactive). For C[C@@H]1N=C(c2ccc3ccccc3n2)Nc2nc3ccccn3c2C1=O, the growth was 109% (inactive). Cc1ccc(Nc2nc(N)nc(CSCC(=O)NN)n2)cc1 was tested, and the growth was 109% (inactive). CNC(=O)NCC1OC(n2cnc3c(NC(=O)Nc4ccccc4)ncnc32)C(O[Si](C)(C)C(C)(C)C)C1CC(=O)N(C)OC (stereo not given) was tested, and the growth was -4.44% (active). For NC(N)=NN=C(c1ccccc1)c1ccccc1, the growth was 39.3% (inactive). In the case of Cc1ccc(-n2c(-c3ccccc3)c(-c3ccccc3)c3c(SCC(=O)n4[nH]c(N)cc4=O)ncnc32)cc1, the growth is reported as 108% (inactive). COc1cc(/C=N/n2c(CN3CCOCC3)nc3ccccc3c2=O)cc(OC)c1OC was tested, and the growth was 113% (inactive). For COc1ccc2[nH]c(O)c(C(=Nc3ccc(N(C)C(=O)CN4CCN(C)CC4)cc3)c3ccccc3)c2c1, the growth was 33.2% (inactive). CCn1c(C)nc2cc(C(N)=O)ccc21 was tested, and the growth was 96% (inactive). With COc1ccc(-c2nc(SCCC(C)C)nc(N/N=C\c3cccc(Cl)c3)c2C#N)cc1 the growth was 98.3% (inactive). With O=[N+]([O-])c1ccc(C2CC(c3ccccc3)=Nc3ccccc3S2)cc1 (stereo not given) the growth was 107% (inactive).

— PubChem BioAssay (NCI)
